# Assay outcomes as filed in PubChem.
# GPR151 ag: activators of human GPR151 | PathHunter beta-arrestin GPR151 cells, luminescence | Q8TDV0 | activation, % at 11.2 µM | 650,000 tested, 1% active; in the data active = activation above about 4.9%;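 note: 0% = median of compound wells and 100% = cells with positive control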
# TEAD-YAP block: TEAD-YAP interaction inhibition | HEK-TIYL cells, TEAD-Gal4/YAP UAS-luciferase luminescence | inhibition, % at 9.12 µM | 640,000 tested, 1.4% active | AID 1259422; in the data active = inhibition above about 32%;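 note: 0% = median of test compound wells and 100% = reference inhibitor wells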
# MITF primary: human MITF inhibition, primary screen | AlphaScreen MITF homodimerization, bead proximity signal | inhibition, % at 2.6 µM | 650,000 tested, 0.91% active; in the data active = inhibition above about 50%;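 note: 0% = vehicle wells with protein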
# FBW7 act: human FBW7 E3 ligase activation, primary screen; 650,000 tested, 0.13% active; AlphaScreen FBW7–phospho-cyclin E peptide binding, activator screen; normalized activity (activation), % at 26.1 µM; AID 1259310; Q969H0; in the data active = normalized activity above about 1.9%;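 note: purified mutant Fbw7 with reduced substrate affinity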
# Target sequence (Q969H0 whole entry, looked up): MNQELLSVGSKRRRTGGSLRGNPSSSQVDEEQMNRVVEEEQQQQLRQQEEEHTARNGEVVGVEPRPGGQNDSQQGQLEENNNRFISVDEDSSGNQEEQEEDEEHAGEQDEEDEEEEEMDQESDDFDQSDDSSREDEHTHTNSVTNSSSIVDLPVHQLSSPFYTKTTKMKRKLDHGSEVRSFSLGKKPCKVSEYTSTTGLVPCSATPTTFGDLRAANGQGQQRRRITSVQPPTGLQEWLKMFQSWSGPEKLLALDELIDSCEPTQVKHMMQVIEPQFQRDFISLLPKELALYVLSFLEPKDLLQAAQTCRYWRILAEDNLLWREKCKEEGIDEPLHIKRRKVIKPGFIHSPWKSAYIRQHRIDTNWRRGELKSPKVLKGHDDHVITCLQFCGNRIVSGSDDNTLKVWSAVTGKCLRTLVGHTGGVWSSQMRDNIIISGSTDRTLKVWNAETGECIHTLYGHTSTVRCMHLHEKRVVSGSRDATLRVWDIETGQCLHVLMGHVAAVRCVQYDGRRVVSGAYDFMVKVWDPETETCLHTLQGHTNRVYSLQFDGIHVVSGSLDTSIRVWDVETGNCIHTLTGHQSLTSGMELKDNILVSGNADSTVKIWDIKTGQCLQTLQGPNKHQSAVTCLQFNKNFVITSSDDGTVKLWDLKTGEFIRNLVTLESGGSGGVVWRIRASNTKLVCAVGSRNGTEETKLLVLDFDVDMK
# An asterisk follows results filed as active. Compounds with a hit are over-represented: about 3.4% of the library has one in this group of screens.
SMILES,GPR151 ag,TEAD-YAP block,MITF primary,FBW7 act
Nc1nc(Nc2cnccn2)nc2c1ncn2-c1ccsc1,-1.6,42.7*,13.2,0.0
CC(=O)Nc1c(O)nc(SCC(=O)Nc2ccc(Br)cn2)[nH]c1=O,1.9,-0.7,1.3,-0.1
C/C(=N\N=C(N)N)c1ccc(N2CCOCC2)cc1,0.3,51.8*,-6.5,-0.1
c1cc(Nc2nc(Nc3ccc(N4CCOCC4)cc3)c3ncn(C4CCCCC4)c3n2)ccn1,4.0,9.2,-3.0,-0.2
c1n[nH]c(-c2ccc3cnc(Nc4ccc(-n5cnc(N6CCOCC6)n5)cc4)nc3c2)n1,3.1,65.2*,15.5,-0.2
Cc1ccc(NC(=O)/C=C/c2cccc(Oc3ccccc3)c2)cc1,3.8,5.7,-13.1,0.0
CN1C(=O)/C(=C/c2cc(Br)ccc2O)NC1=S,1.2,80.0*,-28.4,0.1
N#Cc1ccc(-c2cccs2)nc1SCc1ccc(Cl)c(Cl)c1,-1.1,3.1,1.9,0.0
O=C(NCc1ccco1)C(Cc1ccccc1)NS(=O)(=O)c1ccc(F)cc1 (stereo not drawn),-1.2,-2.9,-5.7,-0.1
Cc1cc(C(=O)COC(=O)c2cccnc2Cl)c(C)n1CC1CCCO1 (stereo not drawn),-6.8,66.1*,13.2,0.0
CCOc1cc(CNCCO)ccc1OCc1ccccc1,-1.1,-13.5,-15.5,-0.1
CCC(C)NC(=O)c1c(C)nc2ccccn12 (stereo not drawn),-0.5,10.9,15.4,2.1*
Cc1csc(NC(=O)C(Cc2c[nH]c3ccccc23)NC(=O)OC(C)(C)C)n1 (stereo not drawn),-1.2,40.6*,12.2,0.3
N#C/C(=C\c1ccc(O)c(O)c1)C(=O)NCCCNC(=O)/C(C#N)=C/c1ccc(O)c(O)c1,-1.4,0.7,96.1*,-0.1
CCOc1ccc(C(=O)Nc2ccc(-c3nc4ccc(C)cc4s3)cc2)cc1Br,-0.3,-0.4,-4.9,0.0
O=C(NCCc1c[nH]c2ccccc12)C1CCCN(c2ccc(-c3cccs3)nn2)C1 (stereo not drawn),-0.1,-3.9,-1.6,0.0
COc1cccc(/C=N\Nc2ncc(F)c(N3CCOCC3)n2)c1O,0.6,40.6*,85.6*,-0.6
CCOCCn1c(N2CCCCC2)nc2c1c(=O)n(C)c(=O)n2C,-0.9,9.7,11.5,0.2
COc1ccc(O)c(C(=O)CC(=O)c2ccccc2)c1,-5.0,55.4*,-7.8,-0.1
COc1cc(Nc2nc(NCc3nc4ccccc4[nH]3)c3ncn(-c4ccccc4)c3n2)cc(OC)c1OC,-0.2,61.8*,0.6,0.0
N/C(=N\OC(=O)c1ccccc1-c1ccccc1)c1ccccn1,0.6,19.6,12.9,0.4
Cc1nc2c(ccc3nc(NC(=O)CCc4ccccc4)sc32)s1,1.6,47.8*,-8.2,-0.1
CN(C)c1ccc(C2NC(=O)c3ccccc3N2)cc1 (stereo not drawn),-3.7,56.4*,1.5,0.1
O=C(c1ccccc1)N1N=C(c2c(-c3ccccc3)c3cc(Br)ccc3[nH]c2=O)CC1c1ccc(Br)cc1 (stereo not drawn),-0.6,11.4,1.8,-0.1
c1ccc(Nc2nc(Nc3ccc4c(c3)OCO4)c3[nH]cnc3n2)cc1,2.8,19.3,6.2,0.0
SMILES,GPR151 ag,TEAD-YAP block,MITF primary,FBW7 act
Cn1nc(CC(=O)Nc2ccc(Br)cc2F)c2ccccc2c1=O,2.7,24.9,-9.1,0.1
O=[N+]([O-])c1ccc(Cc2nnc(-c3ccccc3Br)o2)cc1,-1.7,32.2*,1.3,-0.4
O=C(NCc1nc(-c2ccccc2)no1)c1cccc(Br)c1,2.1,6.7,8.5,0.2
CCOC(=O)c1c(NC(=O)c2ccc(S(=O)(=O)N3CCCCCC3)cc2)sc2c1CCN(C(=O)OCC)C2,-0.3,3.1,-16.3,0.0
Cc1cc(C)cc(NC(=O)C(=O)NC2CCCC2)c1,-1.6,-17.4,9.8,0.3
c1ccc(-n2cnc3c(Nc4ccc(N5CCOCC5)cc4)nc(Nc4cccnc4)nc32)cc1,-1.2,40.6*,10.8,0.4
OCCNc1nc(Nc2ccc(-n3ccnc3)cc2)nc2c1ncn2-c1ccsc1,0.9,47.5*,4.3,-0.1
CC(C)n1cnc2c(NC3CCN(Cc4ccccc4)CC3)nc(N3CCCC3CO)nc21 (stereo not drawn),-0.6,36.4*,10.1,0.0
O=C1CCCN1CCCNc1nc(NCCN2CCOCC2)c2ncn(-c3ccsc3)c2n1,-0.4,43.0*,16.2,0.1
c1ccc2cc(CN3CCN(Cc4c[nH]c5ccccc45)CC3)ccc2c1,-0.7,10.7,14.8,0.0
O=C(COc1ccccc1)N1CCN(c2ccc(Nc3ccccn3)nn2)CC1,-0.4,9.7,8.4,-0.8
CCOC(=O)CNC(=O)CSc1nc2sc3c(c2c(=O)[nH]1)CCC(C)C3 (stereo not drawn),-2.2,89.1*,-1.1,0.5
CCOC(=O)C1CCN(Cc2cc(Br)c(OC)cc2OC)CC1,2.7,6.1,6.2,-0.2
CCCCCNC(=O)C(=O)NCC1CCCN1S(=O)(=O)c1ccc(C)cc1 (stereo not drawn),0.8,49.1*,-3.4,0.1
O=C(O)c1ccc(NC(=O)c2cc([N+](=O)[O-])ccc2Cl)cc1,-1.1,-3.7,0.7,0.1
CCOc1ccc(Nc2nc(-c3c(C)nc4ccccn34)cs2)cc1,-0.1,70.3*,2.9,0.7
CCCCN(C(=O)CCl)C1CCS(=O)(=O)C1 (stereo not drawn),1.7,72.7*,5.7,0.0
Cc1nn(C)c(C)c1NS(=O)(=O)c1ccc(C(C)(C)C)cc1,-0.1,55.0*,-10.2,-0.1
Cc1cc(NC(=O)CN(C)CCOc2ccccc2)ccc1Br,1.2,4.5,35.7,0.1
CCOC(=O)c1ccc(CNCc2ccc(OC)cc2)cc1,-1.1,5.1,9.2,-0.1
CCOc1cc(N2CCOCC2)c(OCC)cc1NC(=O)CN1CCCC1,0.1,-2.9,83.2*,-0.6
O=C1c2ccc([N+](=O)[O-])cc2C(=O)N1CCCCN1C(=O)c2ccc([N+](=O)[O-])cc2C1=O,1.9,0.8,-0.5,-0.1
COc1cc(Nc2cc(Nc3cccc(N(C)C)c3)ncn2)cc(OC)c1OC,0.6,39.5*,9.2,-0.1
Cc1ccc(/C=C2\SC(=S)N(/N=C/c3cc([N+](=O)[O-])ccc3O)C2=O)o1,-0.4,2.9,74.3*,-0.6
COc1ccc(N2CCn3c(SCc4cccc(Cl)c4)nnc32)cc1,0.9,7.3,5.0,0.0
SMILES,GPR151 ag,TEAD-YAP block,MITF primary,FBW7 act
O=C(NC1CCS(=O)(=O)C1)c1ccc(-c2ccccc2)nc1NCc1cccnc1 (stereo not drawn),-0.6,2.3,16.3,0.3
COCCNC(=O)c1cc(C)nn1-c1ccccc1,2.2,4.8,0.8,0.0
Oc1ccc(Br)cc1CN1CCN(Cc2ccncc2)CC1,0.1,17.5,54.4*,-0.4
CCCNc1ccc2ncc(-c3ccc(O)c(OC)c3)n2n1,-0.3,71.3*,-1.3,-0.3
CCN1/C(=C/c2ccc3cc(C)ccc3[n+]2C)Sc2ccccc21,1.9,75.8*,23.1,-0.3
Cc1cccc(C(=O)OCC(=O)c2ccc(Cl)s2)c1,0.3,-2.5,1.3,0.4
